In PubChem BioAssay (NCATS):
Inconclusive results are not listed. Active and inactive are the calls of the source. Unless noted, calls come from the whole dose curve; as a rule, active = well fitted curve in the direction sought with a large enough effect; inconclusive = small, poorly fitted or top-dose-only effect, or another doubt; inactive = no such curve, though single readings can be large; an effect the other way counts as inactive or inconclusive.

What was measured:
[1] = AP1 Signaling Pathway (AID 357; active = well fitted curve in either direction with a large enough effect, not every such curve was filed as active;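 note: ME-180 reporter cells stimulated with EGF at its EC50 level; % is set by controls: 0 for no effect and ±100 for the full control effect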); details: ME-180 AP-1-bla reporter, EGF-induced, beta-lactamase ratio, 5 h; at 7.69 µM (top of the series) unless noted
How it was run: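 Cells are seeded overnight, exposed to compound titrations and an EC50 level of EGF for 5 hours at 37 °C, then loaded with CCF4 dye for 2.5 hours. Beta-lactamase activity under the AP-1 element is read as a blue/green ratio.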

[2] = target: Cytochrome P450 1A2 (Homo sapiens) (UniProt P05177); assay: p450-cyp1a2 (AID 410; calls by dose curve; note: potency is the fitted concentration of half-maximal effect;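 for activity change, negative = inhibition: -100% = full effect of reference inhibitor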)
Cytochrome P450 1A2 (Homo sapiens), sequence (P05177 whole entry, looked up): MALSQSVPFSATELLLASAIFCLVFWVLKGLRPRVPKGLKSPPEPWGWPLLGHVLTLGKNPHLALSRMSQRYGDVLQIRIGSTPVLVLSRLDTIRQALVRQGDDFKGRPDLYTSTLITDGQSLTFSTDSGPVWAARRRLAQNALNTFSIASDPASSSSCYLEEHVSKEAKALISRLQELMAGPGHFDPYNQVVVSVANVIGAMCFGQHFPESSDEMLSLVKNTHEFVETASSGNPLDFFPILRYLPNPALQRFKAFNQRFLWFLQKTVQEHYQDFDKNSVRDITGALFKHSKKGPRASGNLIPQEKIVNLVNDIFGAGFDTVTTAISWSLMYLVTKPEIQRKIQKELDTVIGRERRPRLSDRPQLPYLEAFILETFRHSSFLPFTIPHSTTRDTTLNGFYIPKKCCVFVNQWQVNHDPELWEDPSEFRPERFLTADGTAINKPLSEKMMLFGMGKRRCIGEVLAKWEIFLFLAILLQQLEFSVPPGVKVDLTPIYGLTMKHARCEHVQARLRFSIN
How it was run: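 20nM CYP1A2 with 100uM Luciferin-ME (at Km) in 100mM KPO4; compound preincubated 10 min, NADPH regeneration added, 60 min at room temperature. Luciferin quantified by luminescence after detection reagent; normalized to 57 uM furafylline.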

[3] = NFAT Signaling Pathway (AID 444; active = well fitted curve in either direction with a large enough effect, not every such curve was filed as active;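 note: carbachol stimulus at about its EC50 of 1 µM final; % is set by controls: 0 for no effect and ±100 for the full control effect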); details: Jurkat NFAT-bla M1, carbachol, beta-lactamase ratio, 5 h; at 7.69 µM (top of the series) unless noted
How it was run: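 Jurkat cells with NFAT-driven β-lactamase reporter and co-expressed M1 receptor, stimulated with carbachol (final 1 uM, ~EC50), compound titration, 5 h at 37 °C. CCF4 loaded 1 h at RT; 460/530 nm ratio gave %activity and AC50.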

[4] = Stat Signaling Pathway (AID 446; active = well fitted curve in either direction with a large enough effect, not every such curve was filed as active;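 note: ME-180 cervical cancer cells given 40 pM IL-6 alongside compound; SIE-controlled beta-lactamase reporter measured as 460/530 nm FRET emission ratio; % is set by controls: 0 for no effect and ±100 for the full control effect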); details: ME-180 SIE beta-lactamase reporter, IL-6 stimulated, 5 h; at 7.69 µM (top of the series) unless noted
How it was run: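 Reporter line: ME-180 cervical carcinoma, SIE-beta-lactamase. Treatment: compound with 40 pM IL-6, 5 hrs, 37 C, in low-serum OPTI-MEM with 10 mM HEPES pH 7.3. Detection: 460/530 nm fluorescence.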

[5] = target: Glucocorticoid receptor (Homo sapiens) (UniProt P04150); assay: GR-GFP Redistribution (AID 450;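 active = compounds whose dose series gives a full or clear partial fitted curve of increased nuclear translocation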; note: potency is the fitted concentration of half-maximal effect); details: U2OS GR-GFP nuclear translocation, laser cytometry, 2 h
Glucocorticoid receptor (Homo sapiens), sequence (P04150 whole entry, looked up, the tested form may be a part): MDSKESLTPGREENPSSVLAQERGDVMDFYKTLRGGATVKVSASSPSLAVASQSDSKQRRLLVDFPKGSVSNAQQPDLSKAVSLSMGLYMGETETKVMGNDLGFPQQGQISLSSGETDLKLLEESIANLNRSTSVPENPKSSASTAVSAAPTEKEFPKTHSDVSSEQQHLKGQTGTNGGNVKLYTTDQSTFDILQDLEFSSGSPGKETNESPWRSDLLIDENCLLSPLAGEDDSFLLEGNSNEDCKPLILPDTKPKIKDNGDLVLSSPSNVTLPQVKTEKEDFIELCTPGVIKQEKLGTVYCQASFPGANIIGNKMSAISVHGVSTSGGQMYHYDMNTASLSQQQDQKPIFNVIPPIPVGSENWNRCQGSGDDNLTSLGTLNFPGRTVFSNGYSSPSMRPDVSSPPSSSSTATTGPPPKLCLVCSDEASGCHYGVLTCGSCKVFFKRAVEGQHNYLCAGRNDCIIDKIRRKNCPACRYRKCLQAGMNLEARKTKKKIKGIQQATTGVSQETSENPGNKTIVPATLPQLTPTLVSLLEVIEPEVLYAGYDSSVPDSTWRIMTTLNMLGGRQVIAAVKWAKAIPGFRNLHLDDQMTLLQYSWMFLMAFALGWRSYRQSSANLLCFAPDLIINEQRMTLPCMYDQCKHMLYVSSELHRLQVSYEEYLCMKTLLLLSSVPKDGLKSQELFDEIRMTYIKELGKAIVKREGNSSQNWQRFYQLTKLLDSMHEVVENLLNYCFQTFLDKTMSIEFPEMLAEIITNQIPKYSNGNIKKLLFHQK

[6] = target: Glucocorticoid receptor (Homo sapiens) (UniProt P04150); assay: GR-EFC Redistribution (AID 451; calls by dose curve; note: potency is the fitted concentration of half-maximal effect); details: CHO-K1 GR-EFC translocation, beta-gal luminescence, 2 h
How it was run: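 CHO-K1 cells expressing nuclear EA and GR-ED fragments of b-gal; compounds titrated up to 46 uM final, 2 h at 37 C. GR nuclear translocation read as complemented b-gal luminescence after 1 h RT detection.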

[7] = target: Mitogen-activated protein kinase 10 (Mus musculus) (UniProt Q61831); assay: JNK3 AlphaScreen Assay (AID 530; active = well fitted curve in either direction with a large enough effect, not every such curve was filed as active;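 note: kinase came from lysate of stimulated human HepG2 cells; signal reports phosphorylation of biotinylated GST-cJun 1-79 at Ser73 with 10 µM ATP; % is set by controls: 0 for no effect and ±100 for the full control effect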)
How it was run: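 Pre-activated (IL-1β/TNFα) JNK3 in HepG2 lysates phosphorylates biotin-GST-cJun(1-79), 10 uM ATP; anti-phospho-cJun(Ser73) AlphaScreen read at room temperature, pH 7.6 Tris buffer. Compounds pre-incubated 15 min as titrations.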

[8] = target: 3',5'-cyclic-AMP phosphodiesterase 4B (Homo sapiens) (UniProt Q07343); assay: qHTS Assay for Inhibitors of PDE-IV (AID 607; active = well fitted activation curve with a large enough effect in the main read-out, with a control signal flat, not every such curve was filed as active; note: % of control where 0% means no effect)
3',5'-cyclic-AMP phosphodiesterase 4B (Homo sapiens), sequence (Q07343 whole entry, looked up): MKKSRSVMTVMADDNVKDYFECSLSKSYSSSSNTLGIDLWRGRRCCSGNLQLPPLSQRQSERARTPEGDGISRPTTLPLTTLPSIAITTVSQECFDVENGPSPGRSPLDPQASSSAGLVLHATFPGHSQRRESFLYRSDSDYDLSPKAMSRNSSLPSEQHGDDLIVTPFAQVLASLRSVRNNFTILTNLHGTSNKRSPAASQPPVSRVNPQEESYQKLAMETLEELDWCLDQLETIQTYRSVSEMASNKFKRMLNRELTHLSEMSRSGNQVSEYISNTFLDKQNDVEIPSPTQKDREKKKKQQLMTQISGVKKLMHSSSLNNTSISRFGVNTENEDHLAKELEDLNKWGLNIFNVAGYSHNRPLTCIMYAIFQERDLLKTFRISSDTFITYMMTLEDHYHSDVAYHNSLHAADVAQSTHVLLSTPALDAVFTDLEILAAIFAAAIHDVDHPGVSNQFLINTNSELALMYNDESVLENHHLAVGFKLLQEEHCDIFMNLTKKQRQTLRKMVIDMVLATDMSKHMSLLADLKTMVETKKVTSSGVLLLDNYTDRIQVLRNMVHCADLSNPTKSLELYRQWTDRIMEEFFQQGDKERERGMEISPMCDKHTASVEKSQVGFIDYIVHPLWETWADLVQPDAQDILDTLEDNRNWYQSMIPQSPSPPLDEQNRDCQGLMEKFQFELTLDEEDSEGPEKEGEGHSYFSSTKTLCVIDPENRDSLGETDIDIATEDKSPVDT
How it was run: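 Cell-based read-out of cAMP via a modified cyclic nucleotide-gated channel and membrane potential dye (535/590 nm) in HEK293 cells expressing PDE4 endogenously. Compounds tested up to 22.9 uM final; 100 uM RO 20-1724 reference.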

[9] = target: Cytochrome P450 2C19 (Homo sapiens) (UniProt P33261); assay: qHTS Assay for Inhibitors and Substrates of Cytochrome P450 2C19 (AID 899); note: % is set by controls: 0 for no effect and ±100 for the full control effect; nearly all actives have a fitted effect of over 60% in size
How it was run: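 Signal comes from luciferase acting on luciferin released by CYP2C19-mediated hydroxylation of Luciferin-H EGE, 10uM (KM). Assay mix: 5nM enzyme, 50mM KPO4; 60 min at 37C with NADPH regeneration. Data normalized against 57uM ketoconazole.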

[10] = target: Muscarinic acetylcholine receptor M1 (Rattus norvegicus) (UniProt P08482); assay: qHTS Assay for Antagonists of Acetylcholine Muscarinic M1 Receptor: Measurement of IP-One Response (AID 944); note: nearly all actives have a fitted effect of over 75% in size
Muscarinic acetylcholine receptor M1 (Rattus norvegicus), sequence (P08482 whole entry, looked up): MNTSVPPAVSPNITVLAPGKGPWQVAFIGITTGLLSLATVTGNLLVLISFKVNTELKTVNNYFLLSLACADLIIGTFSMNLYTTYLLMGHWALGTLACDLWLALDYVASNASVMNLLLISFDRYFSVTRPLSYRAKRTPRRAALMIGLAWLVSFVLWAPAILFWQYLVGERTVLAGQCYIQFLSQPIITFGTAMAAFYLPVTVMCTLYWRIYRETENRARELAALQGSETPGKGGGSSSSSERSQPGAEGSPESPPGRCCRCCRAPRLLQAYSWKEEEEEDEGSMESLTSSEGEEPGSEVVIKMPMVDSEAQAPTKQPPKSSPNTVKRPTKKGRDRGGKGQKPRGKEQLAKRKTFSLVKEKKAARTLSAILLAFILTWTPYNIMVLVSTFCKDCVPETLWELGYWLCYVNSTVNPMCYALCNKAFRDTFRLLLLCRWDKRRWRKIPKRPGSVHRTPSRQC
How it was run: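 CHO cells stably expressing rat M1, pretreated 10 min with compound, then stimulated 30 min with carbachol at EC80 (200 nM) in LiCl-containing buffer pH 7.4; IP1 accumulation read by HTRF competition (665/620 nm).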

[11] = target: Pyruvate kinase (Leishmania mexicana) (UniProt Q27686); assay: qHTS Validation Assay for Inhibitors of Leishmania Mexicana Pyruvate Kinase (AID 945);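 note: 0% = DMSO only neutral control wells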
Pyruvate kinase (Leishmania mexicana), sequence (Q27686 2-499 E452W): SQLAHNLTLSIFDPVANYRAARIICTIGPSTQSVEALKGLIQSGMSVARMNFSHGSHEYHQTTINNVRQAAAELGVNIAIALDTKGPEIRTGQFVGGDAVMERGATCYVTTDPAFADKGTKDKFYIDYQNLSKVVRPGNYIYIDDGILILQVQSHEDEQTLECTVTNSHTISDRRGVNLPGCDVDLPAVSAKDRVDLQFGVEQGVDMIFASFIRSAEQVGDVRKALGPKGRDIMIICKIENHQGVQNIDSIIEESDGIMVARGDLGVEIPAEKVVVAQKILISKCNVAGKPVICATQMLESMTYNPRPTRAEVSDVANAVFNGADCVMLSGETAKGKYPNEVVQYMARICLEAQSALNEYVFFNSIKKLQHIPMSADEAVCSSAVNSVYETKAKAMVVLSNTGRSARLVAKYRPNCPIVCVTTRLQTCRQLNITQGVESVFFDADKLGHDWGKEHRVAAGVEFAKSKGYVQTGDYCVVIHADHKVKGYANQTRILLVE
How it was run: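 The enzyme is a highly purified E451W mutant of LmPYK used at 0.2 nM. It converts 0.5 mM PEP and 0.1 mM ADP over 1 h at room temperature; product ATP is quantified by luciferase luminescence relative to DMSO controls.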

[12] = target: Pyruvate kinase PKM (Homo sapiens) (UniProt P14618); assay: qHTS Assay for Activators of Human Muscle Pyruvate Kinase (AID 954; active = well fitted curve in the direction sought with a large enough effect, not every such curve was filed as active;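 note: 0% = uninhibited enzyme and -100% = no enzyme or full thiadiazolimine inhibition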)
Pyruvate kinase PKM (Homo sapiens), sequence (P14618 whole entry, looked up): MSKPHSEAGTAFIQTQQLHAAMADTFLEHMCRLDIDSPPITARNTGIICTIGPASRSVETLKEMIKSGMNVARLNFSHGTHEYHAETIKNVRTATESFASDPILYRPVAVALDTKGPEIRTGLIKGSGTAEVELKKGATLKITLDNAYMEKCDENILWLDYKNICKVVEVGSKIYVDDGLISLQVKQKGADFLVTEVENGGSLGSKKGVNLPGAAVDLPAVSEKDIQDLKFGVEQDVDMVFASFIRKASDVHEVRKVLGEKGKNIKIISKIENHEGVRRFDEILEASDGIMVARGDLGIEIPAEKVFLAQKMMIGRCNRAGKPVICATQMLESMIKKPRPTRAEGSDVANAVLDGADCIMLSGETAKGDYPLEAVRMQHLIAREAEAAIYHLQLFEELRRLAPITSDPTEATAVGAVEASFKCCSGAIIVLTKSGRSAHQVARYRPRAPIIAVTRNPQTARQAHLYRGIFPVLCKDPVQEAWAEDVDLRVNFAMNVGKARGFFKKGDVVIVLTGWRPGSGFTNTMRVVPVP
How it was run: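 Human PKM2 activity is measured as ATP generation, detected by luciferase-coupled luminescence. The enzyme (0.1 nM) acts on 0.5 mM PEP and 0.1 mM ADP for 1 h at ambient temperature; data are normalized to uninhibited and full-inhibition wells.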

[13] = target: Alpha-galactosidase A (Homo sapiens) (UniProt P06280); assay: Counterscreen for Glucocerebrosidase Inhibitors: qHTS Assay for Human alpha-Galactosidase at pH 4.5 (AID 992); note: 0% is about no effect
Alpha-galactosidase A (Homo sapiens), sequence (P06280 whole entry, looked up): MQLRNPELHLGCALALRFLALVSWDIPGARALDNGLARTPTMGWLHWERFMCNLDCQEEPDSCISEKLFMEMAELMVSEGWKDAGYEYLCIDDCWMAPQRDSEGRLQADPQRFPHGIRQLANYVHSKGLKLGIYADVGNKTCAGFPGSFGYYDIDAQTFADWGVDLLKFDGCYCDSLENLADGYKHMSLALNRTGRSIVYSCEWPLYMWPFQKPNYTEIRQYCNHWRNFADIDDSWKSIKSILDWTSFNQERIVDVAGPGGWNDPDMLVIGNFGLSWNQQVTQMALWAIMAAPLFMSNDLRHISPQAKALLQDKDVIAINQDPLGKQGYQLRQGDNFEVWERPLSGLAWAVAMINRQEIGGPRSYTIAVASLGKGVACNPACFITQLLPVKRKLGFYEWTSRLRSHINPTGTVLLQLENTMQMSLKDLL
How it was run: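 Quantitative HTS: compounds tested from 0.7 nM up to 77 uM against 2 nM enzyme with 80 uM 4-MU alpha-D-galactopyranoside. The 20 min room-temperature reaction is stopped with 1M NaOH/1M glycine, pH 10.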

[14] = target: alpha-glucosidase (Oryza sativa, rice) (UniProt Q653V4); assay: Counterscreen for Glucocerebrosidase Inhibitors: qHTS Assay for Rice alpha-Glucosidase at pH 5.0 (AID 997);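 note: 0% = full activity with enzyme and -100% = basal without enzyme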
How it was run: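 Rice alpha-glucosidase (4 nM final) with 400 uM 4-methylumbelliferyl-alpha-D-glucopyranoside in citrate buffer pH 5.0, 20 min at room temperature, stopped at pH 10; fluorescence 365/440 nm, compounds 0.7 nM–77 uM, AC50 from Hill fits.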

[15] = target: Guanine nucleotide-binding protein G(i) subunit alpha-1 (Homo sapiens) (UniProt P63096); assay: qHTS Assay for Inhibitors of RGS12 GoLoco Motif Activity (Green Fluorophore) (AID 879);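 note: 0% = labeled peptide with Gαi1 and full inhibition = labeled peptide alone without protein; negative values mean loss of peptide binding seen as reduced polarization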
Guanine nucleotide-binding protein G(i) subunit alpha-1 (Homo sapiens), sequence (P63096 whole entry, looked up): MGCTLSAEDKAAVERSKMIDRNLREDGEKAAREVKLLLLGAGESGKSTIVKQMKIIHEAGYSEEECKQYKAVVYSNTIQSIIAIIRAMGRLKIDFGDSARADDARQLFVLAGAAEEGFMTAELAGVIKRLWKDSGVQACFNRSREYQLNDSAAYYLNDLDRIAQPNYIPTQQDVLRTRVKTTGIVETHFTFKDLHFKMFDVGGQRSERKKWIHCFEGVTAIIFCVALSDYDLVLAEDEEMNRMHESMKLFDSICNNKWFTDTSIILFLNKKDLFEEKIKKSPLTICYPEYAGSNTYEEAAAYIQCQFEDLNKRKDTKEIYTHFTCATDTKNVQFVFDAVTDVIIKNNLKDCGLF
How it was run: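 Fluorescence polarization assay: 50 nM Gαi1 with 10 nM FITC-labeled RGS12 GoLoco peptide in 10 mM Tris pH 7.5, 150 mM NaCl, 0.1 mM GDP, 0.05% NP40, 10 min at room temperature with compound.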

[16] = target: Cytochrome P450 3A4 (Homo sapiens) (UniProt P08684); assay: qHTS Assay for Activators of Cytochrome P450 3A4 (AID 885); note: nearly all actives have a fitted effect of over 65% in size
Cytochrome P450 3A4 (Homo sapiens), sequence (P08684 whole entry, looked up): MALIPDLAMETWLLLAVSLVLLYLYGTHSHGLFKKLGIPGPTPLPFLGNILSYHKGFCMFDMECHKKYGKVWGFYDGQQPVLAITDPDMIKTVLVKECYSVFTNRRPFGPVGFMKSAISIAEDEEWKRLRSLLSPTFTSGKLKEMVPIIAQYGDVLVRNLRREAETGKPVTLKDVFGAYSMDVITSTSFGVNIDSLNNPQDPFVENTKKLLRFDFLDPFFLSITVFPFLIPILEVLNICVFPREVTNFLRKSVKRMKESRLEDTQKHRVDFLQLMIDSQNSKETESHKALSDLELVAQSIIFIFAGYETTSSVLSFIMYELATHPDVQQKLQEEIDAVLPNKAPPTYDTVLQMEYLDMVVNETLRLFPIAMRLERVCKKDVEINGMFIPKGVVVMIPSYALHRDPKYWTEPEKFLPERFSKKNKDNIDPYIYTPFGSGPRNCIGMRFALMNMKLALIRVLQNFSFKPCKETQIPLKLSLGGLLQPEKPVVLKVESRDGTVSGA
How it was run: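 Signal was normalized against complete inhibition by 57 uM ketoconazole. The reaction used 20nM CYP3A4 with 25uM Luciferin-PPXE, 10-min compound preincubation and a 60-min NADPH-supported step at RT.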

[17] = qHTS Assay for Identification of Small Molecule Agonists for Thrombopoietin (TPO) Signaling Pathway (AID 917); note: % is set by controls: 0 for no effect and ±100 for the full control effect
How it was run: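 Murine Ba/F3 cells stably expressing human TPO receptor and a Glycoprotein IIb promoter–luciferase reporter were IL-3-starved overnight, then treated with compounds plus TPO (26 pM final, its EC50) for 24 hrs at 37 C; luminescence was read.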

[18] = target: Muscarinic acetylcholine receptor M1 (Rattus norvegicus) (UniProt P08482); assay: qHTS Assay for Antagonists of Acetylcholine Muscarinic M1 Receptor: Kinetic Measurement of Intracellular Calcium Response (AID 943); note: nearly all actives have a fitted effect of over 75% in size
How it was run: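 CHO cells expressing rat M1 receptor, Fluo-4 loaded, preincubated 10 min with compound, then stimulated with EC80 carbachol (100 nM final). Kinetic calcium fluorescence over 4 min; response taken as peak over basal signal.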

CCCCCCCCCC[Si](C)(C)CCC(=O)N[C@@H](Cc1ccc(C)cc1)c1ccccc1
inactive: activity change, negative = inhibition [1] 20.2% [at 38 µM] | activity change, negative = inhibition [3] -7.96% [at 38 µM] | activity, negative = inhibition [4] -5.69% [at 38 µM] | Potency [5] > 46 µM | Potency [6] > 46 µM | Potency [7] | Potency [8] | Potency [9] | Potency [10] | outcome [11] | outcome [12] | outcome [13] | Potency [14]
active: Potency [2] 31.6 µM

O=c1ccn([C@@H]2O[C@@H](COP(=O)(O)OP(=O)(O)O)[C@H](O)[C@@H]2O)c(=O)[nH]1
inactive: activity change, negative = inhibition [1] 4.38% [at 38 µM] | Potency [2] | activity change, negative = inhibition [3] -1.51% [at 38 µM] | activity, negative = inhibition [4] 11.6% [at 38 µM] | Potency [5] > 46 µM | Potency [6] > 46 µM | Potency [8] | outcome [15] | Potency [16] | outcome [17] | Potency [18] | Potency [10] | outcome [11] | outcome [12] | outcome [13] | Potency [14]

C[C@@H](Cc1ccccc1)Nc1ncnc2c1ncn2[C@@H]1O[C@@H](CO)[C@H](O)[C@@H]1O
inactive: activity change, negative = inhibition [1] -12.1% [at 38 µM] | Potency [2] | activity change, negative = inhibition [3] -0.283% [at 38 µM] | activity, negative = inhibition [4] -0.703% [at 38 µM] | Potency [5] > 46 µM | Potency [6] > 46 µM | Potency [7] | Potency [8] | Potency [16] | outcome [17] | Potency [10] | outcome [11] | outcome [12] | outcome [13] | Potency [14]

C[C@H](O)[C@H](O)[C@@H]1CNc2nc(N)[nH]c(=O)c2N1
inactive: activity change, negative = inhibition [1] 7.68% [at 38 µM] | Potency [2] | activity change, negative = inhibition [3] 7.39% [at 38 µM] | activity, negative = inhibition [4] 18.8% [at 38 µM] | Potency [5] > 46 µM | Potency [6] > 46 µM | Potency [7] | Potency [8] | outcome [17] | Potency [18] | Potency [10] | outcome [11] | outcome [12] | outcome [13] | Potency [14]

Nc1nc2c(nc(Br)n2[C@@H]2O[C@H]3COP(=O)(O)O[C@@H]3[C@H]2O)c(=O)[nH]1
active: Potency [5] 12.1 µM
inactive: activity change, negative = inhibition [1] 8.86% [at 38 µM] | Potency [2] | activity change, negative = inhibition [3] -0.742% [at 38 µM] | activity, negative = inhibition [4] -10.7% [at 38 µM] | Potency [6] > 46 µM | Potency [7] | Potency [8] | outcome [17] | Potency [18] | Potency [10] | outcome [11] | outcome [12] | outcome [13] | Potency [14]

CC(C)(C)c1onc(OCP(=O)(O)O)c1C[C@@H](N)C(=O)O
inactive: activity change, negative = inhibition [1] -0.711% [at 38 µM] | Potency [2] | activity change, negative = inhibition [3] 8.86% [at 38 µM] | activity, negative = inhibition [4] -10.4% [at 38 µM] | Potency [5] > 46 µM | Potency [6] > 46 µM | Potency [8] | outcome [15] | outcome [17] | Potency [18] | Potency [10] | outcome [11] | outcome [12] | outcome [13] | Potency [14]

Nc1ncnc2c1ncn2[C@@H]1O[C@@H](C(=O)NC2CC2)[C@H](O)[C@@H]1O
inactive: activity change, negative = inhibition [1] -9.63% [at 38 µM] | Potency [2] | activity change, negative = inhibition [3] -15.3% [at 38 µM] | activity, negative = inhibition [4] -7% [at 38 µM] | Potency [5] > 46 µM | Potency [6] > 46 µM | Potency [7] | outcome [15] | Potency [16] | outcome [17] | Potency [18] | Potency [10] | outcome [11] | outcome [12] | outcome [13] | Potency [14]

OC[C@@H]1O[C@@H](n2cnc3c(NC4CCCC4)ncnc32)[C@@H](O)[C@H]1O
inactive: activity change, negative = inhibition [1] -0.201% [at 38 µM] | Potency [2] | activity change, negative = inhibition [3] 1.91% [at 38 µM] | activity, negative = inhibition [4] 12.2% [at 38 µM] | Potency [5] > 46 µM | Potency [6] > 46 µM | Potency [7] | Potency [8] | outcome [17] | outcome [11] | outcome [12] | outcome [13] | Potency [14]
